This note sets out measurements from PubChem BioAssay AID434958 (Southern Research Specialized Biocontainment Screening …, 2010).

The campaign covered roughly 1,200 compounds. About 400 (33%) were called active. How the calls were made is not given here. These entries were drawn from the full list. Entries that show only a call come without a potency. Potency and affinity values are given separately.

This assay can be described thus: mammalian cell cytotoxicity, dose response, cytotoxicity control (AID 434958).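 Further: cells exposed to compound for 72 hours before readout.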 The settings on record: cytotoxicity counter-screen; series mostly up to 40 µM.
Turning to `COc1ccccc1NC(=O)COc1ccc(CO)cc1Cl`, the compound was classed as inactive.
`COc1ccc(NC(=O)COC(=O)Cc2ccc(-c3ccccc3)cc2)c(OC)c1`: the compound was called inactive.
In the case of `COc1cccc(C(=O)C2CCCN(Cc3ccccn3)C2)c1` (configuration not stated), the outcome was inactive.
In the case of `COc1ccc(-c2cc3cc(OC)c(OC)cc3c(C)n2)cc1`, the outcome was inactive.
Under `COc1ccc(OC)c2nc(-c3ccc4c(c3)OCO4)ccc12` stands “inactive”; under `CC(=O)c1c(OC(=O)c2cccc(Cl)c2)c2ccccc2n1C`, “inactive”.
Consider `CCOC(=O)c1ccc(N2CN(C3CCCCC3)CNC2=S)cc1`, for which the call was inactive.
The result for `N=C1C(c2nc3ccccc3[nH]2)=C(O)CN1c1ccc(F)cc1` reads “inactive”; that for `Cn1c2ccccc2c(=O)c2cc(C#CC3(O)CCCCC3)ccc21`, “inactive”.
As to `O=C(O)C1CC(=O)N(c2ccc(OCc3ccccc3Cl)cc2)C1` (configuration not stated), the result was inactive.
The result for `CSc1ccccc1C(=O)Nc1cccc([N+](=O)[O-])c1C` reads “inactive”; that for `Cc1nn(-c2ccccc2)c(N2CCCC2)c1/C=C1\N=C(c2ccc(F)cc2)OC1=O`, “inactive”.
The result for `Cc1cc(C)nc(SCC(=O)Nc2ccccc2[N+](=O)[O-])n1` reads “inactive”; that for `Cc1sc2nc(C(C)(C)C)oc(=O)c2c1C`, “inactive”; that for `CC/C(=N\NC(=O)c1ccc(-c2ccccc2)cc1)C12CC3CC(CC(C3)C1)C2`, “inactive”.
Regarding `CCCCOc1ccc(C(=O)Oc2cccnc2)cc1`, the compound was classed as inactive.
Under `CN(C)S(=O)(=O)c1ccc(C(=O)OCC2CC2(Cl)Cl)cc1` (configuration not stated) stands “inactive”.
For the compound `N/C(=N\c1nc2ccccc2o1)NC(=O)c1ccccc1Br`, the compound was called inactive.
For the compound `CCOC(=O)N1CCN(C(=O)CSc2nnc(COc3ccccc3)o2)CC1`, the outcome was inactive.
Regarding `O=C1C(Cl)=C(N2CCCCC2)C(=O)N1c1ccccc1`, the call was inactive.
Under `CCNC(=S)N/N=C1\C(=O)c2cccc3cccc1c23` stands “inactive”.
The result for `O=C(CSc1ncnc2c1cnn2-c1ccccc1)Nc1ccc2c(c1)OCO2` reads “inactive”; that for `Fc1ccc(-c2csc(NC(=S)Nc3ccccc3)n2)cc1`, “inactive”; that for `O=C(CCC(=O)Nc1ccccc1)NNC(=O)c1ccco1`, “inactive”.
The result for `Cc1ccccc1OCC(=O)Nc1ccccc1N1CCOCC1` reads “inactive”.
In the case of `COc1cccc(NC(=O)C2CC2)c1`, the compound was classed as inactive.
In the case of `Cc1ccc(C)c(NC(=O)c2cc(-c3cccnc3)nc3ccccc23)c1`, the compound was called inactive.
With `c1ccc(Nc2ncnc3c2oc2ccccc23)cc1`, the compound was classed as inactive.
On to `C=CCNC(=S)NC(=O)c1csc([N+](=O)[O-])c1`, for which the compound was classed as inactive.
As to `COC(=O)c1ccc(/C=N\NC(=O)c2ccc(C)cc2Cl)cc1`, the compound was classed as inactive.
The result for `CC1CCN(CCOc2ccc(OCc3ccccc3)cc2)CC1` reads “inactive”.
The result for `Cc1ccc(S(=O)(=O)NCCCCCC(=O)Nc2ccccn2)cc1` reads “inactive”; that for `Cn1c(O)c(/C=C2/C=CC=N2)c(=O)[nH]c1=O`, “inactive”.
The result for `COc1ccc(NC(=O)c2cc(C)nc3ccccc23)c(OC)c1` reads “inactive”.
Turning to `Cc1cc(C)c(C)c(S(=O)(=O)N2C(=S)NC(=O)C2CC(C)C)c1C` (configuration not stated), the compound was called inactive.
Consider `CC(=O)c1ccc(OC(=O)N(c2ccccc2)c2ccccc2)cc1`, for which the outcome was inactive.
Under `CN(C)C1=C(Cl)C(=O)N(c2ccc(Cl)c(Cl)c2)C1=O` stands “inactive”; under `CCCCOc1ccccc1NC(=O)c1ccco1`, “inactive”.
Under `O=c1c2c3n(c(=S)nc2[nH]n1-c1ccccc1)CCCCC3` stands “inactive”.
The result for `COc1ccc(N2C(=O)NC(=O)/C(=C\c3ccc([N+](=O)[O-])s3)C2=O)cc1` reads “inactive”; that for `CCN(CC(=O)Nc1ccc2c(c1)OCCO2)C(=O)c1ccc([N+](=O)[O-])s1`, “inactive”; that for `COc1ccc(NCC(=O)N/N=C/C(C)c2ccccc2)cc1` (configuration not stated), “inactive”.
Take `Cc1cc(/C=N/NC(=O)CC#N)c(C)n1-c1ccc([N+](=O)[O-])cc1`: the call was inactive.
As to `CCCc1cc(C(=O)OCC(=O)N2CCN(c3ccc(OC)cc3)CC2)sc1C`, the call was inactive.
As to `COc1cc(C(=O)NNC(=O)c2cc(-c3ccccc3)n[nH]2)cc(OC)c1C`, the call was inactive.
Under `COc1ccc(C2c3c(C)nn(-c4ccccc4)c3NC(=O)N2c2ccccc2)cc1` (configuration not stated) stands “inactive”; under `CCOC(=O)C1CSC(CC(=O)Nc2ccc(Cl)c(Cl)c2)C(=O)N1` (configuration not stated), “inactive”; under `CCOC(=O)C1CCN(c2ccc(C(N)=O)cc2[N+](=O)[O-])CC1`, “inactive”.
In the case of `CCCCC(=O)NC(=S)Nc1ccc(NC(=O)C(C)C)c(OC)c1`, the compound was called inactive.
Under `O=C1C(Cl)=C(N2CCCCCC2)C(=O)N1c1ccc(Br)cc1` stands “inactive”.
`CCOCC(=O)Nc1cc(C(F)(F)F)ccc1Oc1cccc(Br)c1`: the outcome was inactive.
Take `COc1cc(OC)c(C(=O)Nc2cccc3ccccc23)cc1OC`: the compound was called inactive.
For the compound `C/C(=N\OCC(=O)Nc1nc2ccccc2s1)c1ccccc1`, the compound was called inactive.
Under `CCCCNC(=O)c1onc(CSc2ccc(OC)cc2)c1C(=O)O` stands “inactive”; under `COC(=O)c1c(NC(=O)C2c3ccccc3Oc3ccccc32)sc(C)c1C`, “inactive”.
On to `COc1ccc(OC)c(NC(=O)c2ccccc2SC)c1`, for which the compound was called inactive.
The result for `COc1ccc(Cl)cc1NC(=O)C/C(C)=N/NC(=O)CC#N` reads “inactive”; that for `O=C(CCSc1ccccc1)Nc1nc2c(s1)CCCC2`, “inactive”; that for `CCOC(=O)C(=CNc1ccc2c(c1)c1ccccc1n2CC)C(=O)OCC`, “inactive”.
In the case of `Cc1cc(C)cc(SCc2noc(C(=O)NC(C)C)c2C(=O)O)c1`, the compound was called inactive.
As for `COc1ccccc1C(=O)Nc1ccc2c3c(cccc13)CC2`, the compound was called inactive.
As to `CC(/C=N/NC(=O)c1cc(C(C)(C)C)[nH]n1)=C\c1ccccc1`, the compound was called inactive.
For `CCOC(=O)CNC(=O)/C(=C\c1ccc(F)cc1)NC(=O)c1ccccc1`, the outcome was inactive.
Under `C/C(CC(=O)NCc1ccco1)=N\NC(=O)CC#N` stands “inactive”; under `COc1ccc(/C(O)=C/C(=O)C(=O)NNC(=O)C(O)(c2ccccc2)c2ccccc2)cc1`, “inactive”.
On to `CCOC(=O)c1cc(-c2ccccc2)sc1NC(=O)C(C)N1C(=O)NC(C)(c2ccc(Cl)cc2)C1=O` (configuration not stated), for which the compound was classed as inactive.
With `Cc1ccc(C)c(CSc2nnc(C)c(=O)n2N)c1`, the call was inactive.
`O=C(/C=C/c1cc(Br)ccc1F)OCC(=O)N1CCCC1`: the compound was called inactive.
The result for `CCc1cc(C(=O)O)c(NC(=O)/C=C/c2ccc(OC)cc2)s1` reads “inactive”.
Regarding `CC(C)Oc1ccc(N2CC(C(=O)Nc3ccccc3F)CC2=O)cc1` (configuration not stated), the result was inactive.
The result for `CSc1nnc(-c2ccc(NC(N)=S)cc2)o1` reads “inactive”.
Under `Cc1ccc(S(=O)(=O)N[C@H](C(=O)OCn2nnc3ccccc3c2=O)C(C)C)cc1` stands “inactive”; under `O=C(CNC(=O)c1ccc(Br)cc1)NCC(=O)OCc1ccc(Cl)cc1`, “inactive”; under `O=C(CSC1CS(=O)(=O)c2cc([N+](=O)[O-])ccc21)NNC(=O)c1ccccc1` (configuration not stated), “inactive”.
Under `O=C1O/C(=C/c2ccccc2)N=C1c1ccccc1` stands “inactive”.
For `NNC(=S)Nc1ccc(C(F)(F)F)cc1Cl`, the result was inactive.
The result for `CCCOc1ccc(C2Nc3cccc4cccc(c34)N2)cc1` reads “inactive”; that for `Cc1cccc(NC(=O)c2cc3ccccc3c(=O)o2)n1`, “inactive”; that for `O=C(CCSc1nnc(-c2ccncc2)o1)Nc1ccccc1Cl`, “inactive”.
Under `COc1cccc(/C=N/NC(N)=S)c1OS(=O)(=O)c1ccccc1` stands “inactive”; under `O=C(CSc1ncn[nH]1)Nc1cccc2ccccc12`, “inactive”; under `COC(=O)c1ccccc1NC(=O)CSCC(=O)Nc1ccc(F)cc1`, “inactive”.
Under `Cc1ccc(N=Cc2c(O)ccc3ccccc23)cc1F` stands “inactive”; under `COc1cccc(/C=N/Nc2nc(N3CCCC3)nc(N3CCCC3)n2)c1O`, “inactive”; under `COc1ccccc1/C=N/NC(=S)Nc1cccnc1`, “inactive”.
Turning to `CONC(=O)c1cc(OCC(F)(F)F)ccc1OCC(F)(F)F`, the compound was classed as inactive.
As to `COC(=O)c1cccc(NC(=S)NCCC2=CCCCC2)c1`, the compound was called inactive.
Under `O=C(NCC1COc2ccccc2O1)C1CCC(CNc2c(N3CCCCC3)c(=O)c2=O)CC1` (configuration not stated) stands “inactive”.
The result for `Cc1ccc(-n2ncc(-c3nnc(SCC(=O)NC4CCCC4)o3)c2N)cc1C` reads “inactive”; that for `COc1cc(C(F)(F)F)nc2ccc(C#CCOC(=O)Nc3ccccc3)cc12`, “inactive”.
`O=C(CN1CCC(O)(c2ccc3c(c2)OCO3)CC1)OC1CCCCC1`: the call was inactive.
The result for `COc1ccc2nc(NC(=O)c3ccc(Br)s3)sc2c1` reads “inactive”; that for `COc1ccc(C(=O)Nc2nc3ccc(OC)cc3s2)cc1`, “inactive”; that for `O=C(COC(=O)c1ccc([N+](=O)[O-])s1)NCc1ccc(F)cc1`, “inactive”.
In the case of `CCOc1ccc(NC(=S)Nc2cccnc2)cc1`, the compound was classed as inactive.
The result for `Cc1c(C(=O)Nc2cccnc2)oc2ccc(Br)cc12` reads “inactive”; that for `COc1cc(NC(=O)C2CCCCC2)c(OC)cc1NC(=O)CN1CCCCC1`, “inactive”.
In the case of `Cc1ccc(S(=O)(=O)NCCCCCC(=O)Nc2nccs2)cc1`, the compound was classed as inactive.
With `Cc1nnc(SCc2ccc(C(=O)Nc3cc(Cl)ccc3C)cc2)s1`, the outcome was inactive.
Under `COc1ccc(C(=O)Nc2ccc(C(=O)OCC(=O)c3ccccc3)cc2)cc1` stands “inactive”; under `CCc1ccc2nc(/N=C(\N)NC(=O)c3ccccc3)nc(C)c2c1`, “inactive”; under `O=S1(=O)CCO[C@H]2Cc3ccccc3[C@H]2N1Cc1ccc(Cl)cc1`, “inactive”.
Take `Cc1ccc(SCCNC(=O)c2ccc(C)c([N+](=O)[O-])c2)cc1`: the result was inactive.
Under `Cc1ccc(NC(=O)O/N=C/c2c(C)nn(C(C)(C)C)c2C)cc1Cl` stands “inactive”; under `COc1ccc(-c2csc(NC(=O)c3c(C)noc3C)n2)cc1`, “inactive”.
The result for `O=C1CCNc2c(Cl)cccc21` reads “inactive”; that for `Cc1ccc(NC(=O)CSc2nnc([C@@H]3CCCN3C(=O)OC(C)(C)C)o2)c(C)c1`, “inactive”; that for `CCCCCNCc1cccc(Br)c1`, “inactive”.
Under `O=C1C2CCN(CC2)C1Cc1ccc(OCCOc2ccccc2)cc1` (configuration not stated) stands “inactive”; under `Nc1ccc(C(=O)O)c(O)c1`, “inactive”; under `COc1ccc(C(=O)NC(=S)Nc2ccc(S(=O)(=O)Nc3cc(C)on3)cc2)cc1OC`, “inactive”.
Turning to `Cc1nn(C)c(C(=O)NC(=S)Nc2ccccc2Br)c1Cl`, the compound was called inactive.
With `Cc1cc(C(=O)Nc2nnc(-c3ccccc3)s2)no1`, the result was inactive.
In the case of `Cc1ccc(NC(=O)CCS(=O)(=O)c2cccc3nonc23)cc1`, the call was inactive.
Under `CCOc1ccc(-c2nnc(-c3cccs3)o2)cc1OCC` stands “inactive”; under `O=C(Nc1ccc(F)cc1)c1sc2cc(C(F)(F)F)cnc2c1-c1cccs1`, “inactive”.
The result for `CC(=O)c1c(C)[nH]c(C(=O)OCC(=O)Nc2nnc(-c3ccccc3)o2)c1C` reads “inactive”.
